PubChem BioAssay AID1159580 (chemical genetic matrix, 2015)
Values joined by “and” are separate entries in the source; they are usually repeats but may differ in a detail not shown here. Identical values can stand only once. Among all 5,500 compounds or so, about 2,000 (36%) were called active. About 18% were inconclusive and are not listed. Rule as the data show it: active = normalized growth mostly below about 0.91 (no sharp cut-off); inconclusive = no clear call, values can overlap the other calls; inactive = mostly above about 0.92. The list shows a part of the results.

Assay: chemical genetic growth profiling, strain panel (AID 1159580);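 also: tested at 20 µM; growth read once vehicle control cultures reached saturation at 30 °C; 1 = growth at the plate median or of vehicle wells; lower values mean less growth of the strain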
Conditions: S. cerevisiae deletion strains, growth OD

Measured: normalized growth

CC(C)(C)CC(C)(C)c1ccc(OCCOCC[N+](C)(C)Cc2ccccc2)cc1
0.995 (inactive) and 0.14 (active): locus YHR030C, strain SLT2, stronger effect = lower value
inactive: locus YAL013W, strain DEP1, stronger effect = lower value 0.983 | locus YBR229C, strain ROT2, stronger effect = lower value 1.02 | locus YCL029C, strain bik1, stronger effect = lower value 0.986 | locus YDL035C, strain GPR1, stronger effect = lower value 1.01 | locus YDL074C, strain BRE1, stronger effect = lower value 0.954 | locus YDL101C, strain DUN1, stronger effect = lower value 0.988 | locus YDL134C, strain PPH21, stronger effect = lower value 0.995 | locus YDL185W, strain tfp1, stronger effect = lower value 1 | locus YDL192W, strain arf1, stronger effect = lower value 0.976 | locus YDR101C, strain arx1, stronger effect = lower value 0.991 | locus YDR150W, strain NUM1, stronger effect = lower value 1 | locus YDR162C, strain NBP2, stronger effect = lower value 0.911 | locus YDR318W, strain mcm21, stronger effect = lower value 0.997 | locus YDR388W, stronger effect = lower value 1 | locus YDR502C, strain sam2, stronger effect = lower value 0.988 | locus YEL061C, strain CIN8, stronger effect = lower value 0.999 | locus YER110C, stronger effect = lower value 0.992 | locus YER155C, strain BEM2, stronger effect = lower value 1.03 | locus YER167W, strain BCK2, stronger effect = lower value 1.02 | locus YGL078C, strain dbp3, stronger effect = lower value 0.988 | locus YGL086W, strain mad1, stronger effect = lower value 0.984 | locus YGL248W, strain PDE1, stronger effect = lower value 0.99 | locus YGR078C, strain PAC10, stronger effect = lower value 0.917 | locus YGR135W, strain pre9, stronger effect = lower value 0.994 | locus YGR252W, strain gcn5, stronger effect = lower value 0.98 | locus YHR079C, strain IRE1 (second series), stronger effect = lower value 0.991 | locus YHR094C, strain hxt1, stronger effect = lower value 0.985 | locus YHR129C, strain ARP1, stronger effect = lower value 0.994 | locus YHR200W, strain rpn10, stronger effect = lower value 0.993 | locus YIL066C, strain RNR3, stronger effect = lower value 0.994 | locus YIL073C, strain SPO22, stronger effect = lower value 0.865 | locus YIL125W, strain kgd1, stronger effect = lower value 0.991 | locus YIR030C, strain dcg1, stronger effect = lower value 0.985 | locus YJL134W, strain LCB3, stronger effect = lower value 1 | locus YJL168C, strain set2, stronger effect = lower value 0.999 | locus YJL187C, strain SWE1 (second series), stronger effect = lower value 0.989
active: locus YAL021C, strain ccr4, stronger effect = lower value 0.0688 | locus YAL026C, strain drs2, stronger effect = lower value 0.0657 | locus YAL030W, strain snc1, stronger effect = lower value 0.0593 | locus YBL061C, strain skt5, stronger effect = lower value 0.0642 | locus YBR009C, strain hhf1, stronger effect = lower value 0.0641 | locus YBR021W, strain FUR4, stronger effect = lower value 0.749 | locus YBR023C, strain chs3, stronger effect = lower value 0.0641 | locus YBR171W, strain sec66, stronger effect = lower value 0.0804 | locus YBR231C, strain swc5, stronger effect = lower value 0.0684 | locus YBR279W, strain paf1, stronger effect = lower value 0.0627 | locus YCL011C, strain gbp2, stronger effect = lower value 0.0631 | locus YCL016C, strain dcc1, stronger effect = lower value 0.0699 | locus YCL069W, strain vba3, stronger effect = lower value 0.0614 | locus YCR088W, strain abp1, stronger effect = lower value 0.0617 | locus YDL005C, strain med2, stronger effect = lower value 0.0736 | locus YDL040C, strain nat1, stronger effect = lower value 0.0719 | locus YDR001C, strain nth1, stronger effect = lower value 0.0593 | locus YDR069C, strain doa4, stronger effect = lower value 0.0664 | locus YDR137W, strain rgp1, stronger effect = lower value 0.0931 | locus YDR159W, strain sac3, stronger effect = lower value 0.1 | locus YDR195W, strain ref2 0.158 | locus YDR297W, strain sur2, stronger effect = lower value 0.0635 | locus YDR334W, strain swr1, stronger effect = lower value 0.0662 | locus YDR335W, strain msn5, stronger effect = lower value 0.0594 | locus YDR392W, strain spt3, stronger effect = lower value 0.0804 | locus YEL003W, strain gim4, stronger effect = lower value 0.0568 | locus YEL037C, strain rad23, stronger effect = lower value 0.0591 | locus YEL061C, strain CIN8 (second series), stronger effect = lower value 0.0651 | locus YER015W, strain faa2, stronger effect = lower value 0.0671 | locus YER016W, strain bim1, stronger effect = lower value 0.0697 | locus YER111C, strain swi4, stronger effect = lower value 0.0727 | locus YER155C, strain BEM2 (second series), stronger effect = lower value 0.0937 | locus YFR010W, strain ubp6, stronger effect = lower value 0.0726 | locus YGL167C, strain pmr1, stronger effect = lower value 0.837 | locus YGL173C, strain kem1, stronger effect = lower value 0.0679 | locus YGL227W, strain vid30, stronger effect = lower value 0.0676 | locus YGL240W, strain doc1, stronger effect = lower value 0.0832 | locus YGL253W, strain hxk2, stronger effect = lower value 0.058 | locus YHR013C, strain ard1, stronger effect = lower value 0.119 | locus YHR027C, strain rpn1, stronger effect = lower value 0.0623 | locus YHR079C, strain IRE1, stronger effect = lower value 0.167 | locus YHR142W, strain chs7, stronger effect = lower value 0.0755 | locus YJL092W, strain hpr5, stronger effect = lower value 0.0645 | locus YJL095W, strain BCK1 (second series), stronger effect = lower value 0.0585 | locus YJL115W, strain asf1, stronger effect = lower value 0.0787 | locus YJL129C, strain trk1, stronger effect = lower value 0.079 | locus YJL154C, strain vps35, stronger effect = lower value 0.0655 | locus YJL164C, strain tpk1, stronger effect = lower value 0.0649 | locus YJL166W, strain qcr8, stronger effect = lower value 0.0654 | locus YJL187C, strain SWE1, stronger effect = lower value 0.0616
0.912 (inactive) and 0.258 (active): locus YJL095W, strain BCK1, stronger effect = lower value
